Test results as given in PubChem BioAssay (NCATS).
Results filed as inconclusive are left out. Activity calls are given as the source filed them. The call rests on the fitted dose curve; in most records, active means well fitted curve in the direction sought with a large enough effect; inconclusive means small, poorly fitted or top-dose-only effect, or another doubt; inactive means no such curve, though single readings can be large; an effect the other way counts as inactive or inconclusive. Where a SMILES comes first, the peptide text is derived from it. [ ]: non-standard residue; d: D form. 2Abz = Nc1ccccc1C(=O)O

Key:
CRL-7250 = normal cell line; test: Cytotoxic Profiling of Annotated Libraries Using Quantitative High-Throughput Screening (AID 1296008); conditions: Five cell lines viability, CellTiter-Glo ATP luminescence, 48-72 h; max response: hits give low values; further: nearly all actives have a fitted effect of over 60% in size; on max response: on the % scale 0 is the no-effect control and ±100 the full control effect
Method in brief: (§1)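 Compounds were pin-transferred onto cells and incubated 48 or 72 hr at 37 degree Celsius, 95% humidity. CellTiter-Glo was added, plates sat 10 min at room temperature, then ATP-coupled luminescence was imaged as the viability read-out.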

HEK293 = test: as above; conditions: Five cell lines viability, CellTiter-Glo ATP luminescence, 48-72 h; max response: hits give low values
Method in brief: as §1

HaCat [1] = test: as above; conditions: Five cell lines viability, CellTiter-Glo ATP luminescence, 48-72 h; max response: hits give low values
Method in brief: as §1

KB-3-1 = test: as above; conditions: Five cell lines viability, CellTiter-Glo ATP luminescence, 48-72 h; max response: hits give low values
Method in brief: as §1

NIH3T3 [2] = test: as above; conditions: Five cell lines viability, CellTiter-Glo ATP luminescence, 48-72 h; max response: hits give low values
Method in brief: as §1

HACAT [3] = test: qHTS assay to identify novel small-molecules to repurpose for Merkel cell carcinoma treatment (AID 1296009); conditions: MCC and control cell lines, CellTiter-Glo viability, 72 h; at 44.8 µM (top of the series) unless noted; further: nearly all actives have a fitted effect of over 60% in size
Method in brief: (§2)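 qHTS format: cells treated with library compounds in DMSO across 8 (NPC) or 11 (MIPE) concentrations. Readout after 72 hr at 37 degree celsius was CellTiter-Glo luminescence.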

HEK293T = test: as above; conditions: MCC and control cell lines, CellTiter-Glo viability, 72 h; series mostly up to 44.8 µM
Method in brief: as §2

NIH3T3 [4] = test: as above; conditions: MCC and control cell lines, CellTiter-Glo viability, 72 h; at 44.8 µM (top of the series) unless noted
Method in brief: as §2

C33A = test: Primary qHTS to identify gynecologic anti-cancer compounds using libraries of approved drugs and bioactive compounds (AID 1345084); conditions: Gynecologic cancer cell panel viability, ATPlite luminescence, 48 h; series mostly up to 57.5 µM; further: on the % scale 0 is the no-effect control and ±100 the full control effect; nearly all actives have a fitted effect of over 55% in size
Method in brief: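 Five-point cytotoxicity, 48 h drug exposure at 37 C, 5% CO2, on cells seeded 16 h beforehand. ATP content read by ATPlite luminescence.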

CC(=O)OC[C@@]12[C@H](O)C[C@@H](C)[C@]3(C[C@@H](c4ccoc4)OC3=O)[C@H]1C[C@H](O)C[C@]21CO1
inactive: outcome (CRL-7250) | outcome (HEK293) | outcome (HaCat [1]) | outcome (KB-3-1) | outcome (NIH3T3 [2]) | outcome (HACAT [3]) inactive [at 17.4 µM] | Potency (HEK293T) | outcome (NIH3T3 [4]) inactive [at 17.4 µM] | Potency (C33A)

C=C(C)C(=O)O[C@H]1C[C@@](C)(OC(C)=O)[C@@]2(O)CC[C@@](C)(O)[C@H](OC(C)=O)[C@@]23OC(=O)C(COC)=C13
inactive: max response (CRL-7250) 3.52% | outcome (HEK293) | outcome (HaCat [1]) | max response (KB-3-1) 6.06% | outcome (NIH3T3 [2]) | outcome (HACAT [3]) inactive [at 17.4 µM] | Potency (HEK293T) | outcome (NIH3T3 [4]) inactive [at 17.4 µM] | Potency (C33A)

CNC(=O)Nc1ccc(OC)c(NC(=O)NC(=O)c2cc(F)c(F)cc2Cl)c1
inactive: max response (CRL-7250) -5.98% | outcome (HEK293) | outcome (HaCat [1]) | max response (KB-3-1) 0.332% | outcome (NIH3T3 [2]) | outcome (HACAT [3]) | Potency (HEK293T) | outcome (NIH3T3 [4]) | Potency (C33A)

CCC(C)C1NC(=O)C2CCCN2C(=O)C(C(C)C)NC(=O)c2ccccc2NC(=O)C(Cc2ccc(O)cc2)NC(=O)C(C)NC(=O)C(C(C)O)NC1=O (stereo not given) (cyclo([2Abz]VPITAY); configuration not given here)
inactive: max response (CRL-7250) -3.19% | outcome (HEK293) | outcome (HaCat [1]) | outcome (KB-3-1) | outcome (NIH3T3 [2]) | outcome (HACAT [3]) inactive [at 17.4 µM] | Potency (HEK293T) | outcome (NIH3T3 [4]) inactive [at 17.4 µM] | Potency (C33A)

CC(=O)OCC1=C[C@H](O)[C@@H]2C(C(=O)O)=CO[C@@H](O[C@@H]3O[C@H](CO)[C@@H](O)[C@H](O)[C@H]3O)[C@H]12
inactive: outcome (CRL-7250) | outcome (HEK293) | outcome (HaCat [1]) | max response (KB-3-1) -1.91% | outcome (NIH3T3 [2]) | outcome (HACAT [3]) inactive [at 17.4 µM] | Potency (HEK293T) | outcome (NIH3T3 [4]) inactive [at 17.4 µM] | Potency (C33A)

CCOC(=O)[C@H](CCc1ccccc1)N[C@@H](C)C(=O)N1C2CCCCC2C[C@H]1C(=O)O (stereo not given in full)
inactive: outcome (CRL-7250) | outcome (HEK293) | outcome (HaCat [1]) | max response (KB-3-1) 6.12% | outcome (NIH3T3 [2]) | outcome (HACAT [3]) | Potency (HEK293T) | outcome (NIH3T3 [4]) | Potency (C33A)

C=C1CCC2C(C)(C)CC(=O)CC2(C)C1CCC(C)CCOC(C)=O (stereo not given)
inactive: outcome (CRL-7250) | outcome (HEK293) | outcome (HaCat [1]) | max response (KB-3-1) 5.05% | outcome (NIH3T3 [2]) | outcome (HACAT [3]) | Potency (HEK293T) | outcome (NIH3T3 [4]) | Potency (C33A)

COC1(CC(C)C)NC(=O)C(O)(Cc2ccccc2)NC1=O (stereo not given)
inactive: max response (CRL-7250) 2.47% | outcome (HEK293) | outcome (HaCat [1]) | max response (KB-3-1) -4.71% | outcome (NIH3T3 [2]) | outcome (HACAT [3]) | Potency (HEK293T) | outcome (NIH3T3 [4]) | Potency (C33A)

C[C@@H]1O[C@@H](O[C@@H]2[C@@H](O)[C@H](O[C@@H]3[C@@H](O)[C@@H](O)[C@H](O[C@H]4[C@H](OC(=O)[C@]56CCC(C)(C)C[C@H]5C5=CCC7[C@@]8(C)C[C@H](O)[C@H](O[C@@H]9O[C@H](C(=O)O)[C@@H](O)[C@H](O)[C@H]9O)[C@@](C)(CO)C8[C@H](O)C[C@@]7(C)[C@]5(C)CC6)OC[C@H](O)[C@@H]4O)O[C@H]3C)OC[C@H]2O)[C@H](O)[C@H](O)[C@H]1O (stereo not given in full)
inactive: max response (CRL-7250) -17.9% | outcome (HEK293) | outcome (HaCat [1]) | max response (KB-3-1) 2.1% | outcome (NIH3T3 [2]) | outcome (HACAT [3]) inactive [at 9.27 µM] | outcome (HEK293T) inactive [at 9.27 µM] | outcome (NIH3T3 [4]) inactive [at 9.27 µM] | activity change, negative = cytotoxicity (C33A) -3.84% [at 6.55 µM]

COC(=O)C1C(c2ccc(O)cc2)C(C(=O)OC)C1c1ccc(O)cc1 (stereo not given)
inactive: max response (CRL-7250) -3.45% | outcome (HEK293) | outcome (HaCat [1]) | outcome (KB-3-1) | outcome (NIH3T3 [2]) | outcome (HACAT [3]) | Potency (HEK293T) | outcome (NIH3T3 [4]) | Potency (C33A)

COc1cccc(-c2ccc([C@@H](Oc3cc(-c4ccc(C[C@H](N)C(=O)O)cc4)nc(N)n3)C(F)(F)F)cc2)c1
inactive: outcome (CRL-7250) | outcome (HEK293) | outcome (HaCat [1]) | outcome (KB-3-1) | outcome (NIH3T3 [2]) | outcome (HACAT [3]) | Potency (HEK293T) | outcome (NIH3T3 [4]) | Potency (C33A)

COc1cc(C[C@H]2COC(=O)[C@@H]2Cc2ccc(O)c(OC)c2)ccc1O
inactive: outcome (CRL-7250) | outcome (HEK293) | outcome (HaCat [1]) | max response (KB-3-1) -4.79% | outcome (NIH3T3 [2]) | outcome (HACAT [3]) | Potency (HEK293T) | outcome (NIH3T3 [4]) | Potency (C33A)

CC(=O)[C@@H]1CC[C@]2(C(=O)O)CC[C@]3(C)C(CCC4[C@@]5(C)CC[C@H](O)C(C)(C)C5CC[C@]43C)C12 (stereo not given in full)
inactive: outcome (CRL-7250) | outcome (HEK293) | outcome (HaCat [1]) | outcome (KB-3-1) | outcome (NIH3T3 [2]) | outcome (HACAT [3]) inactive [at 17.4 µM] | Potency (HEK293T) | outcome (NIH3T3 [4]) inactive [at 17.4 µM] | Potency (C33A)

CCOc1nc2cccc(C(=O)OCc3oc(=O)oc3C)c2n1Cc1ccc(-c2ccccc2-c2noc(O)n2)cc1
inactive: outcome (CRL-7250) | outcome (HEK293) | outcome (HaCat [1]) | outcome (KB-3-1) | outcome (NIH3T3 [2]) | outcome (HACAT [3]) | Potency (HEK293T) | outcome (NIH3T3 [4]) | Potency (C33A)

O=S(=O)(NC1CCNCC1)c1cc(S(=O)(=O)c2ccccc2)ccc1C(F)(F)F
inactive: max response (CRL-7250) 1.06% | outcome (HEK293) | outcome (HaCat [1]) | max response (KB-3-1) 3.12% | outcome (NIH3T3 [2]) | outcome (HACAT [3]) | Potency (HEK293T) | outcome (NIH3T3 [4]) | Potency (C33A)
